Reference: PubChem BioAssay AID588493 (Sanford-Burnham Center for Chemical Genomics, 2011)
In all, about 360,000 compounds went through this assay and about 2,100 (0.58%) were called active. Only a selection was taken, and actives are over-represented in it overall. A number with no mark means an inactive call.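 The calls were made as follows: active = inhibition at 20 µM, scaled to each plate's controls, above about 33% (limit read from the data); inactive = the rest.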

Each compound was assayed against 26S proteasome non-ATPase regulatory subunit 14 (Homo sapiens) (UniProt O00487) (assay: inhibition of 26S proteasome subunit Rpn11 – biochemical, fluorescence polarization, uHTS, primary screen (AID 588493)). Details: human 26S proteasome, Ub4-pepOG fluorescence polarization; at 20 µM; hits give high values; 20S core pre-blocked with epoxomicin.
Chain of 26S proteasome non-ATPase regulatory subunit 14 (Homo sapiens) (O00487 whole entry, looked up): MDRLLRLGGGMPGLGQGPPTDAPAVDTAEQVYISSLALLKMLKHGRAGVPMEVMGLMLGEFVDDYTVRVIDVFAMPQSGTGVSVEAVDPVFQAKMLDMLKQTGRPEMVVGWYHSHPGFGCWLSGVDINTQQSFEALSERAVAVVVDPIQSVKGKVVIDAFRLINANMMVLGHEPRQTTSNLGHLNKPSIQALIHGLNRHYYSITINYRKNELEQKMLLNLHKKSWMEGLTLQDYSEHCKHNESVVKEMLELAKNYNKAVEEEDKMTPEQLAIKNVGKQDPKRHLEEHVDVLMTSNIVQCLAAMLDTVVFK
`O=C(CSc1cccc2cccnc12)N/N=C/c1cccnc1` was tested, and the inhibition was 71.4% (active). With `CSc1ncnc2c1ncn2CCCNCC(C)c1ccccc1` (centres undefined) the inhibition was -1.5%. `COC(=O)[C@H](C(C)C)n1c(C)c(C(C)=O)c(C(C)=O)c1C` was tested, and the inhibition was 3.5%. `C=CCn1c(-c2ccccc2OCC)n[nH]c1=S` gave an inhibition of -4.4%. `O=C(/C=C/c1cccs1)c1cc(Cl)ccc1OC(=O)N1CCOCC1` showed an inhibition of 1.7%. Work on `Cc1ccc2[nH]c(=O)c(COC(=O)c3ccccn3)cc2c1` yielded an inhibition of -5.9%. For `COC1=C/C(=C/c2c(N)n3nc(CC(=O)N4CCOCC4)sc3nc2=O)C=CC1=O`, the inhibition was 46.9% (active). `COC(=O)C1=C(C)NC(=O)/C1=C/c1ccc(CNS(=O)(=O)c2ccc(C)cc2)o1` was tested, and the inhibition was -0.8%. For `COc1cc(OC)cc(C(=O)Nc2ncc3c(n2)CC(C)(C)CC3=O)c1`, the inhibition was 1.2%. Work on `CCCc1nc(-c2cc3cc(C)ccc3[nH]c2=O)no1` yielded an inhibition of -0.2%. Compound `CCc1c(C)[nH]c(=S)c(C#N)c1C` has an inhibition of -1.9%. With `COc1ccc(Cl)cc1NC(=O)CCS(=O)(=O)c1ccc(Br)cc1` the inhibition was 80.4% (active). For `O=C(CNC(=O)c1cccnc1)N/N=C/c1cc(Br)c(O)c(Br)c1`, the inhibition was -14.1%. `N#Cc1cccc(NC(=O)COC(=O)c2ccccc2C(=O)c2ccc(Cl)c([N+](=O)[O-])c2)c1` showed an inhibition of -2.3%. In the case of `CCCCN(CC)C(=O)c1ccccc1Oc1ccccc1`, the inhibition is reported as -5%. In the case of `COc1ccc2cc(C(=O)C3CCCN(C(=O)c4sc(C)nc4C)C3)ccc2c1` (centres undefined), the inhibition is reported as 5.8%. `CCCCN(C=O)c1c(CC)nc2c(OCCC3CCCCC3)cccn12` was tested, and the inhibition was 3.8%. Work on `CCOc1cc(NC(=O)c2ccccc2C(=O)O)c(OCC)cc1NC(=O)c1ccccc1F` yielded an inhibition of 1.8%. `Cc1nnc(SCc2nc3ccccc3nc2C)s1` showed an inhibition of -1.4%. For `COCCCn1c(CCC(=O)O)ccc1-c1ccc(F)cc1`, the inhibition was 6.6%. With `COc1ccc2c(c1)c(=Cc1ccc(N(C)C)cc1)c1cc(-c3ccccc3)[n+](C)n12` the inhibition was 59.4% (active). `O=[N+]([O-])c1cc(S(=O)(=O)Nc2cccc(Cl)c2)ccc1N=Nc1c(O)[nH]c2ccccc12` gave an inhibition of -18%. For `Cc1cc(OCC(=O)Nc2nccs2)c2c(C)c(C)c(=O)oc2c1`, the inhibition was 61.1% (active). For `C#CCNc1nc(C(C)C)nc2c1nnn2Cc1ccccc1F`, the inhibition was -3.7%. `CCC(C)Sc1nc(C)nc2c1c(=O)n(C)c(=O)n2C` (centres undefined) showed an inhibition of 2%. `CC1CCN(c2ccc3c(c2)S(=O)(=O)c2cc(C(=O)O)ccc2C3=O)CC1` was tested, and the inhibition was 57.1% (active). Compound `Cc1ccc(Cc2c(-c3ccco3)nc3ccc(Cl)cn23)cc1` has an inhibition of 18.2%. `CCN(CC)C(=O)CSc1nc2ccccc2n1CC(=O)N1CCN(c2ccccc2OC)CC1` was tested, and the inhibition was 34.8% (active). With `CCOC(=O)c1ccc(-n2c(CCC(=O)O)ccc2-c2ccccc2)cc1` the inhibition was 1.9%. With `CCOc1ccc(-n2c(O)c(/C=N/Nc3nnc(C)c(=O)[nH]3)c3ccccc3c2=O)cc1` the inhibition was 36.2% (active). With `COc1cccc(NC(=O)C(C)Oc2ccccc2)c1` (centres undefined) the inhibition was 112% (active). For `Cc1ccc(CSCC2Nc3ccc(C(=O)N4CCN(c5ccc(F)cc5)CC4)cc3NC2=O)cc1` (centres undefined), the inhibition was 109% (active). `COCCCN1C(=O)c2ccc(C(=O)OCC(=O)NCc3ccccc3OC)cc2C1=O` was tested, and the inhibition was 3.9%. `O=C(NCc1ccccc1)[C@H]1C[C@@H]1[C@H](NP(=O)(c1ccccc1)c1ccccc1)c1ccccc1` gave an inhibition of 9.5%. With `COc1ccc(CCNC(=O)CCNS(=O)(=O)c2cc(Br)cnc2N)cc1OC` the inhibition was 0.1%. Compound `Cc1cccc(-n2c(SCC(N)=O)nc3c(c2=O)C2(CCCCC2)Cc2ccccc2-3)c1` has an inhibition of 14.6%. In the case of `Cc1cccc(OCCCC(=O)Nc2ccc(S(=O)(=O)N3CCCC3)cc2)c1`, the inhibition is reported as -2.1%. `CC(C)(C)NC(=O)CSc1nnc(NC(=O)CCc2ccccc2)s1` gave an inhibition of 2.2%. In the case of `Cc1ccc(Nc2nc(Cl)c(C=O)s2)cc1`, the inhibition is reported as 108% (active). In the case of `Nc1nnc(SCCN2C(=O)c3ccccc3S2(=O)=O)s1`, the inhibition is reported as -2.1%. `COCCCNC(=O)Cn1c(=O)n(Cc2ccccc2Cl)c(=O)c2cc(OC)c(OC)cc21` was tested, and the inhibition was -0.4%. `Oc1ccc(/C=N/Nc2nc(-c3ccccc3F)nc3ccccc23)c(O)c1` was tested, and the inhibition was 43.1% (active). With `Cc1ccc(NC(=O)Cn2c(C)csc2=O)cc1` the inhibition was -0.6%. For `Cc1oc2c(C)c3oc(=O)c(CC(=O)N[C@@H](CC(C)C)C(=O)N[C@@H](Cc4ccccc4)C(=O)O)c(C)c3cc2c1C`, the inhibition was 71.8% (active). For `Cc1c(OC(C)C(=O)N[C@@H](Cc2ccccc2)C(=O)O)ccc2c3c(c(=O)oc12)CCCC3` (some centres undefined), the inhibition was -4.9%. `COc1ccc(S(=O)(=O)N(C)C[C@H]2OCc3cnnn3CCCC(=O)N([C@H](C)CO)C[C@H]2C)cc1` showed an inhibition of -6.2%. `CCC[C@@H]1C[C@@]1(CCC)[C@@H](NC(=O)c1ccccc1)c1ccc(C(=O)OC)cc1` gave an inhibition of -3.6%. Work on `Cn1c2ccc(F)cc2c2nnc(NN)nc21` yielded an inhibition of 5.1%. `CCN1C(=O)[C@@H]2[C@@H](c3ccc(-c4ccccc4)cc3)N3CCCC[C@@]3(C(=O)OC)[C@@H]2C1=O` was tested, and the inhibition was 7%. With `Cc1ccc(S(=O)(=O)N2CCCC2C(=O)OCc2nc3sc(C)c(C)c3c(=O)[nH]2)cc1` (centres undefined) the inhibition was -0.8%. Work on `CCOC(=O)n1c(SCC(=O)N(CC)CC)nc2ccccc21` yielded an inhibition of 4%. In the case of `CCOc1ccc(CN2CCN(Cc3ccc4cc(F)ccc4n3)CC2CCO)cc1` (centres undefined), the inhibition is reported as -0.7%. Work on `Cc1cc(OCCOc2cccc3cccnc23)c(C)cc1Cl` yielded an inhibition of -1.8%. Work on `CC1C(=O)N(Cc2cn(Cc3ccco3)nn2)CCS(=O)(=O)N1Cc1ccc(-c2cccc(CO)c2)cc1` (centres undefined) yielded an inhibition of 4.5%. `COc1ccc(Cn2c(O)c(/C=C3/C=CC=N3)c(=O)[nH]c2=O)cc1` showed an inhibition of 14.5%. For `O=C(Cc1ccccc1)NNC(=O)C1CCN(c2ncccn2)CC1`, the inhibition was -1.3%. `CCNCc1cc2cc(C)ccc2[nH]c1=O` was tested, and the inhibition was 82.8% (active). With `N#Cc1c(-c2cccs2)nc(SCC(=O)c2ccc(Br)cc2)[nH]c1=O` the inhibition was 68.3% (active). `Cc1cc(N)n2nc(-c3ccc(C(C)(C)C)cc3)cc2n1` showed an inhibition of 8.7%. `CC(C)=CCN1CCN(CCCc2ccccc2)CC1CCO` (centres undefined) was tested, and the inhibition was -5%. For `CC1(C)NC(=O)N(CCCCSc2ccc(Cl)cc2)C1=O`, the inhibition was 1.8%. `CC(C)NC(=O)NC(=O)COC(=O)c1ccc(NC(=O)CC#N)cc1` gave an inhibition of -1.1%. Compound `Cc1cc(C)c(-c2csc(NC(=O)CCCc3nc4ccccc4c(=O)[nH]3)n2)c(C)c1` has an inhibition of 8.9%. `O=C(N1CCOCC1)N1CCOCC1` gave an inhibition of -1.2%. Compound `CCCCc1nnc(NC(=O)CS(=O)(=O)Cc2ccccc2)s1` has an inhibition of 5.2%. For `Cc1ccsc1/C=C1\SC(N2CCOCC2)=NC1=O`, the inhibition was -7.5%. Work on `O=C(OCCOCn1cc(Br)c(=O)[nH]c1=O)c1ccccc1` yielded an inhibition of 0.6%. `O=C(NCc1nnnn1-c1ccc(Cl)cc1)c1ccc([N+](=O)[O-])o1` was tested, and the inhibition was -0.3%. With `CC(=O)Nc1ccc(NC(=O)CSCc2cnn(-c3ccccc3)c2-n2cccc2)cc1` the inhibition was -1.2%. `CC(C)CC(O)C1CCN(C(=O)CCc2nnc(-c3ccc4c(c3)OCO4)o2)CC1` (centres undefined) showed an inhibition of -1.9%. `C=CCc1cc(S(=O)(=O)c2ccc(O)c(CC=C)c2)ccc1O` showed an inhibition of -1.3%. For `COC(=O)c1c(NC(=O)CCN2CCOCC2)sc2c1CCCC2`, the inhibition was 6.6%. `COC(=O)c1ccc(C(=O)OC)c(NC(=S)N2CCN(c3ccc(F)cc3)CC2)c1` was tested, and the inhibition was -2.6%. Work on `CCOc1cccc(/C=N/N2C(=O)CSC2=S)c1O` yielded an inhibition of 32.9%. `CSC1=N/C(=C\C=C\c2cccs2)C(=O)S1` was tested, and the inhibition was 41.3% (active). In the case of `O=c1c2ccccc2ncn1CCc1ccncc1`, the inhibition is reported as 1.2%. Work on `O=C(NNc1c2ccccc2nc2ccccc12)c1cc2ccccc2cc1O` yielded an inhibition of -5.5%. With `CNC(=O)NCCN1CCCC1=O` the inhibition was -0.3%. `O=C(NNC(=O)c1ccc(-c2ccccc2)cc1)Nc1ccccc1` was tested, and the inhibition was -0.3%. Work on `Cc1ccc(S(=O)(=O)N2C[C@H]3C(=O)C[C@@H](c4cccc5ccccc45)N(S(=O)(=O)c4ccc(C)cc4)[C@H]3C[C@H]2c2ccc(Cl)cc2)cc1` yielded an inhibition of -1.4%. With `Cc1cc[n+](-c2[nH]c(=O)sc2/C=N/NC(=O)c2ccccc2[O-])cc1C` the inhibition was -29.4%. Compound `CCCCc1ccc(NC(=O)CN2C(=O)NC(Cc3ccccc3)C2=O)cc1` (centres undefined) has an inhibition of -0.4%. Compound `O=C(NCc1ccccn1)C1CCN(S(=O)(=O)c2ccc(Br)cc2)CC1` has an inhibition of -11.1%. In the case of `S=C(NCCCc1ccccc1)Nc1ccc(Br)cc1`, the inhibition is reported as 1%. Work on `COc1ccc(CN2[C@@H](CC(=O)O)c3cc(F)ccc3S2(=O)=O)cc1` yielded an inhibition of -5.9%. For `COc1cc(CO)ccc1OCC(=O)Nc1cccc2ccccc12`, the inhibition was 1.6%. For `O=C(N/N=C/c1cccc(Br)c1)c1ccc(N2CCCC2=O)cc1`, the inhibition was 49.1% (active). `Cc1ccc(CCNC(=O)CN2C(=O)CSc3ccc(S(=O)(=O)N4CCOCC4)cc32)cc1` was tested, and the inhibition was -1.8%. For `Cc1ccc(NC(=O)CN2CCc3ccccc3C2)cc1`, the inhibition was 90.1% (active). In the case of `C=CC(=O)Nc1ccc(Nc2ccnc(Nc3ccc(N4CCN(C)CC4)cc3)n2)cc1`, the inhibition is reported as 66.1% (active). `COc1cccc(CN(C)CC(=O)Nc2sc3c(c2C#N)CCC3)c1` showed an inhibition of 18%. In the case of `COc1cccc(CNC(=O)c2nnn(CC(=O)Nc3cc(C)ccc3C)c2N)c1`, the inhibition is reported as -0.5%. For `Cc1cc2cc(CNC(=O)c3cccs3)ccc2[nH]1`, the inhibition was 3.4%. `O=C(Oc1ccccc1C(=S)N1CCCCC1)c1cc([N+](=O)[O-])cc([N+](=O)[O-])c1` gave an inhibition of 1.8%.
